Reference: the supplement of paper PMC13380429

System: Vero E6 infected with SARS-CoV-2
Test: inhibition of SARS-CoV-2 cytopathic effect; higher = more antiviral protection, active = above 15
Conditions: 48 h

Measured: inhibition of SARS-CoV-2 cytopathic effect

NC(N)=O [urea]
inactive: 1 nM -3.97% | 8.33 nM -3.63% | 100 nM -2.79% | 833.33 nM -2.47% | 10000 nM -3.31%

Nc1ccc(C(=O)Oc2ccccc2)c(O)c1 [phenyl-aminosalicylate]
inactive: 1 nM -11% | 8.33 nM -5.77% | 100 nM -10.6% | 833.33 nM -10.7% | 10000 nM -9.73%

O=C(/C=C\n1cnc(-c2cc(C(F)(F)F)cc(C(F)(F)F)c2)n1)N1CC(F)(F)C1
inactive: 1 nM 2.37% | 8.33 nM -1.09% | 100 nM -2.84% | 833.33 nM -7.74% | 10000 nM -16.6%

C[C@H](Nc1cc(-c2cnn(C)c2)cc(Nc2cnccn2)n1)c1ccc(F)cc1
inactive: 1 nM 1.93% | 8.33 nM 1.68% | 100 nM 2.86% | 833.33 nM -4.39% | 10000 nM -8.8%

C[C@@H]1CN(Cc2ncccn2)C[C@H]1c1nc2c(cnn2C2CCOCC2)c(=O)[nH]1
inactive: 1 nM -1.78% | 8.33 nM 1.47% | 100 nM -0.33% | 833.33 nM 1.24% | 10000 nM -2.82%

CN1CCN(c2c(F)cc3c(=O)c(C(=O)O)cn4c3c2SCC4)CC1 [rufloxacin]
inactive: 1 nM 0.11% | 8.33 nM -1.78% | 100 nM 0.94% | 833.33 nM 1.64% | 10000 nM -3.47%

CO[C@H]1CC[C@H](N2C(=O)CNc3ncc(-c4ccc(C(C)(C)O)nc4)nc32)CC1
inactive: 1 nM 0.96% | 8.33 nM -0.05% | 100 nM 0.58% | 833.33 nM -3.48% | 10000 nM -14.6%
